Data from PubChem BioAssay AID1159580 (chemical genetic matrix, 2015).
Out of some 5,500 compounds screened, about 2,000 (36%) were called active. About 18% were inconclusive and are not listed. Cut-off read from the data, not from the text of the source: active = normalized growth mostly below about 0.91 (no sharp cut-off); inconclusive = no clear call, values can overlap the other calls; inactive = mostly above about 0.92. This is one part of the list.

Assay: chemical genetic growth profiling, strain panel (AID 1159580);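 note: tested at 20 µM; growth read once vehicle control cultures reached saturation at 30 °C; 1 = growth at the plate median or of vehicle wells; lower values mean less growth of the strain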
Settings: S. cerevisiae deletion strains, growth OD

Measured: normalized growth

CC(CCC(=O)O)[C@H]1CCC2C3C(=O)C[C@@H]4CC(=O)CC[C@]4(C)C3CC(=O)[C@@]21C (stereo not given in full)
inactive: locus YAL021C, strain ccr4, hits give low values 0.995 | locus YAL026C, strain drs2, hits give low values 1 | locus YAL030W, strain snc1, hits give low values 0.994 | locus YBL061C, strain skt5, hits give low values 0.994 | locus YBR009C, strain hhf1, hits give low values 0.995 | locus YBR023C, strain chs3, hits give low values 0.993 | locus YBR171W, strain sec66, hits give low values 0.982 | locus YBR231C, strain swc5, hits give low values 0.994 | locus YBR279W, strain paf1, hits give low values 0.982 | locus YCL011C, strain gbp2, hits give low values 0.987 | locus YCL016C, strain dcc1, hits give low values 0.984 | locus YCL061C, strain MRC1, hits give low values 0.987 | locus YCL069W, strain vba3, hits give low values 0.995 | locus YCR088W, strain abp1, hits give low values 0.994 | locus YDL005C, strain med2, hits give low values 0.986 | locus YDL040C, strain nat1, hits give low values 0.991 | locus YDR001C, strain nth1, hits give low values 0.993 | locus YDR069C, strain doa4, hits give low values 1 | locus YDR137W, strain rgp1, hits give low values 1.01 | locus YDR159W, strain sac3, hits give low values 1.01 | locus YDR195W, strain ref2 0.999 | locus YDR297W, strain sur2, hits give low values 0.996 | locus YDR334W, strain swr1, hits give low values 0.993 | locus YDR335W, strain msn5, hits give low values 0.997 | locus YDR392W, strain spt3, hits give low values 0.932 | locus YEL003W, strain gim4, hits give low values 1.01 | locus YEL037C, strain rad23, hits give low values 0.99 | locus YEL061C, strain CIN8 (second series), hits give low values 0.99 | locus YER015W, strain faa2, hits give low values 1.01 | locus YER016W, strain bim1, hits give low values 0.999 | locus YER111C, strain swi4, hits give low values 0.998 | locus YER155C, strain BEM2 (second series), hits give low values 0.999 | locus YFR010W, strain ubp6, hits give low values 0.992 | locus YGL167C, strain pmr1, hits give low values 0.992 | locus YGL173C, strain kem1, hits give low values 0.989 | locus YGL227W, strain vid30, hits give low values 0.985 | locus YGL240W, strain doc1, hits give low values 1.01 | locus YGL253W, strain hxk2, hits give low values 0.991 | locus YHR013C, strain ard1, hits give low values 0.99 | locus YHR027C, strain rpn1, hits give low values 0.995 | locus YHR030C, strain SLT2, hits give low values 1.02 | locus YHR079C, strain IRE1, hits give low values 1.02 | locus YHR142W, strain chs7, hits give low values 0.952 | locus YJL092W, strain hpr5, hits give low values 0.993 | locus YJL095W, strain BCK1 (second series), hits give low values 0.991 | locus YJL095W, strain BCK1, hits give low values 1.01 | locus YJL115W, strain asf1, hits give low values 0.991 | locus YJL129C, strain trk1, hits give low values 1.01 | locus YJL154C, strain vps35, hits give low values 0.993 | locus YJL164C, strain tpk1, hits give low values 0.99 | locus YJL166W, strain qcr8, hits give low values 0.989 | locus YJL187C, strain SWE1, hits give low values 0.99 | locus YJR066W, strain TOR1, hits give low values 0.975 | locus YKL160W, strain elf1, hits give low values 0.977 | locus YKR026C, strain gcn3, hits give low values 0.993 | locus YKR091W, strain srl3, hits give low values 0.99 | locus YLL001W, strain dnm1, hits give low values 0.975 | locus YLL026W, hits give low values 0.998 | locus YLL041C, strain sdh2, hits give low values 0.993 | locus YLR027C, strain aat2, hits give low values 0.991 | locus YLR113W, strain HOG1, hits give low values 1.05 | locus YLR221C, strain rsa3, hits give low values 0.964 | locus YLR258W, strain gsy2, hits give low values 0.992 | locus YLR262C, strain YPT6 (second series), hits give low values 1 | locus YLR320W, strain mms22, hits give low values 0.971 | locus YLR342W, strain FKS1, hits give low values 0.99 | locus YLR357W, strain rsc2, hits give low values 0.986 | locus YLR370C, strain arc18, hits give low values 0.993 | locus YLR384C, strain iki3, hits give low values 0.978 | locus YML120C, strain ndi1, hits give low values 0.989 | locus YMR058W, strain fet3, hits give low values 0.999 | locus YMR125W, strain sto1, hits give low values 0.982 | locus YMR129W, hits give low values 0.99 | locus YMR205C, strain PFK2, hits give low values 0.989 | locus YMR231W, strain pep5, hits give low values 0.999 | locus YNL071W, strain lat1, hits give low values 0.997 | locus YNL183C, strain NPR1, hits give low values 0.997 | locus YNL209W, strain ssb2, hits give low values 0.997 | locus YNL248C, strain rpa49, hits give low values 0.982 | locus YNL322C, strain KRE1 (second series), hits give low values 0.992 | locus YNR049C, strain mso1, hits give low values 0.992 | locus YOR001W, strain rrp6, hits give low values 1.02 | locus YOR070C, strain gyp1, hits give low values 0.996 | locus YOR080W, strain dia2, hits give low values 0.994 | locus YOR083W, strain WHI5, hits give low values 0.969 | locus YOR106W, strain vam3, hits give low values 0.974 | locus YOR231W, strain MKK1, hits give low values 1.07 | locus YOR265W, strain rbl2, hits give low values 0.998 | locus YOR270C, strain vph1, hits give low values 0.957 | locus YOR290C, strain snf2, hits give low values 0.993 | locus YPL051W, strain arl3, hits give low values 1.01 | locus YPL078C, strain atp4, hits give low values 0.98 | locus YPL106C, strain sse1, hits give low values 0.975 | locus YPL240C, strain hsp82, hits give low values 1 | locus YPL256C, strain CLN2, hits give low values 1.02
